Experimental findings from PubChem BioAssay AID687 (PCMD, 2007) are described below.

Each structure is given as a SMILES string. Out of some 33,000 compounds screened, about 95 (0.3%) were called active.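 The calls were made as follows: active = inhibition above 40% in the primary screen; inactive = the rest.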 The sample as a whole holds a higher share of actives than the screen did.

Chain of Coagulation factor XI (Homo sapiens) (P03951 19-387 limits assumed): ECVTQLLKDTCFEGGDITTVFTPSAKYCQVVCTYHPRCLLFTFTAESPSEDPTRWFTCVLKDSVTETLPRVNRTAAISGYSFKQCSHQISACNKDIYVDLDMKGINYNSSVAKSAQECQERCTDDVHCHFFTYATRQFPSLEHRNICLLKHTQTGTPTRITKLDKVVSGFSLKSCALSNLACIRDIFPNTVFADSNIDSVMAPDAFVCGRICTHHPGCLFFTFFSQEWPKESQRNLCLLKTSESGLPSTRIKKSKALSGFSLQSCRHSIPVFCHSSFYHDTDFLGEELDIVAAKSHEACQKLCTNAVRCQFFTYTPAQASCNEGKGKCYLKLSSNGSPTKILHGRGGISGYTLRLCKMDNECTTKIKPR
Chain of Coagulation factor XI (Homo sapiens) (P03951 388-625 limits assumed): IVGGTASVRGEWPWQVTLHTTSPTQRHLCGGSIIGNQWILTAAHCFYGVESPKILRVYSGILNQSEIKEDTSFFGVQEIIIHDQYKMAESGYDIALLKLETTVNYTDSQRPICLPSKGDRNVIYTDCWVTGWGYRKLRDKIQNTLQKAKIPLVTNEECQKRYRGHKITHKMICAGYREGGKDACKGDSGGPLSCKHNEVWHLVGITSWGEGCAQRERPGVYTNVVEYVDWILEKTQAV

This assay has as its target Coagulation factor XI (Homo sapiens) (UniProt P03951). Description: human FXIa protease inhibitors, primary screen, biochemical, single compound per well (AID 687).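 Also: 0% = enzyme without compound and 100% = blank wells lacking enzyme.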 The conditions noted are these: purified human FXIa, fluorogenic AMC substrate cleavage; at 10 µM; hits give high values.
One may read the inhibition as the change of the read-out against control, counted positive when it falls. For the compound `COc1ccc(-c2cc(C)nc3nc(N)nn23)cc1`, the inhibition was -7.55% (inactive).

With `O=c1c2ccccc2nc(N/N=C/c2ccccc2)n1O`, the inhibition is 6.82% (inactive).

As to `O=C(CSCc1ccccc1)N1CCc2ccccc21`, the inhibition is 1.56% (inactive).

As for `CCOC(=O)c1cnc2sccn2c1=O`, the inhibition was 6.51% (inactive).

Consider `CC1=NN(C(C)C)C(=O)C1`, for which the inhibition is 28.4% (inactive).

`COc1ccccc1N(C(=O)Cn1nnc2ccccc21)C(C(=O)NCc1ccco1)c1ccc(C)o1` (stereo not drawn): the inhibition was -1.36% (inactive).

Take `Cc1cc(=O)oc(C)c1C(=O)N1CCCCC1`: the inhibition is 32.7% (inactive).

In the case of `CC(C)(C)c1cc(=O)n2c(nc3ccccc32)[nH]1`, the inhibition was 2.42% (inactive).

Take `COc1cc2c(cc1OC)C(C(C)C)=NC(C)(C)C2`: the inhibition was 2.2% (inactive).

As to `CCCCSc1[nH]c(=O)c(C(=O)OCC)cc1C#N`, the inhibition is -3.65% (inactive).

For `CCn1c(CC(=O)Nc2ccc(C)cc2)nnc1SCC(=O)Nc1nc(C)cs1`, the inhibition is 0.06% (inactive).

As to `CC1CC(C)CN(C(=O)CSc2nnc(CSc3ncccn3)n2C)C1` (stereo not drawn), the inhibition is -0.18% (inactive).

`O=C(NCc1ccco1)C1(c2ccc(Cl)cc2)CCCC1`: the inhibition is -4.42% (inactive).

Regarding `O=C(C(NS(=O)(=O)c1cccc2nsnc12)c1ccccc1)N1CCN(c2ccccc2)CC1` (stereo not drawn), the inhibition is 4.95% (inactive).

For `COc1ccc(N(CC(=O)NC2CCCCC2)S(=O)(=O)c2c(C)[nH]c(=O)[nH]c2=O)cc1`, the inhibition was 8.86% (inactive).

As to `CCOC(=O)c1ccc(COC(=O)c2cc(=O)[nH]c3ccccc23)o1`, the inhibition was 0.06% (inactive).

For the compound `O=C(Nc1ccc(S(=O)(=O)N2CCc3ccccc3C2)cc1)c1ccccc1`, the inhibition was 4.52% (inactive).

As to `CCOc1cc(CN2CCN(C(=O)CC(C)C)CC2)ccc1OC`, the inhibition was 0.6% (inactive).

In the case of `COc1ccc(-c2cc3nc(C)c(CCC(=O)NC(C)CCc4ccco4)c(C)n3n2)c(OC)c1` (stereo not drawn), the inhibition is 0.38% (inactive).

For the compound `COc1ccccc1CNS(=O)(=O)c1ccc(C)cc1`, the inhibition is -5.43% (inactive).

Consider `CC(C)(C)c1nc2ccccc2c(=O)n1N1C(=O)c2ccccc2C1=O`, for which the inhibition was 2.66% (inactive).

Take `COc1ccc(-n2cnc3cc(NCc4ccco4)ccc32)cc1`: the inhibition was 4.4% (inactive).

For the compound `Cc1ccccc1N1CCN(CCCOc2ccc3c(C)cc(=O)oc3c2)CC1`, the inhibition is 3.75% (inactive).

Regarding `CC1CCC2(CC1)NC(=O)N(CC(=O)c1cccn1C)C2=O` (stereo not drawn), the inhibition is -10.7% (inactive).

As for `O=C(CC1NCCNC1=O)Nc1ccc(Oc2ccccc2)cc1` (stereo not drawn), the inhibition was 0% (inactive).

Consider `Cc1cccc(NC(=O)CN2C(=O)CNC2=O)c1`, for which the inhibition is 7.39% (inactive).

As for `COC(=O)c1cccc(-n2[nH]nnc2=S)c1`, the inhibition was 8.73% (inactive).

Consider `CCOC(=O)N1CCN(Cc2nc(N)nc(Nc3ccc(C)cc3)n2)CC1`, for which the inhibition is 17.1% (inactive).

In the case of `Cc1ccc(OCC(=O)N/N=C\c2ccco2)c(C)c1`, the inhibition was 8.22% (inactive).

Take `CCOc1ccc(C(=O)Nc2ccncc2)cc1`: the inhibition was -1.05% (inactive).

Consider `Cc1ccc(CNC(=O)C2CCCN2C(=O)NCc2ccccc2)cc1` (stereo not drawn), for which the inhibition is 26.7% (inactive).

`OCCN1CCOCCOCCN(CCO)CCN(CCO)CC1`: the inhibition is 29.9% (inactive).

As for `CC(=O)Nc1ccccc1OC(=O)N1CCOCC1`, the inhibition was -4.74% (inactive).

On to `COC(=O)C1=C(C)Nc2ncnn2C1c1cccnc1` (stereo not drawn), for which the inhibition was -8.85% (inactive).

Consider `O=C(CN1CCN(C(=O)c2ccco2)CC1)Nc1ccc2c(c1)OCO2`, for which the inhibition was -13.2% (inactive).

In the case of `Oc1ccccc1CNc1ncc(Br)cc1Br`, the inhibition was -10.8% (inactive).

Consider `CCC(=O)N(Cc1ccccc1)c1ccccn1`, for which the inhibition was -8.8% (inactive).

In the case of `O=C(COc1ccc(Cl)cc1)NCCSc1ccccc1`, the inhibition is 6.47% (inactive).

As for `O=C(CCCn1c(SCC(=O)c2ccccc2)nc2ccccc2c1=O)NCC1CCCO1` (stereo not drawn), the inhibition was 7.29% (inactive).

As to `CC1CCCCC1NC(=O)C1CCCN1S(=O)(=O)c1cccc2nsnc12` (stereo not drawn), the inhibition was 7.4% (inactive).

As for `CC(C)C(c1nnnn1Cc1ccccc1)N1CCC(C(N)=O)CC1` (stereo not drawn), the inhibition was 3.2% (inactive).

Regarding `O=C(CCc1ccccc1)NCc1cccnc1`, the inhibition is 23.1% (inactive).

In the case of `CC(C)(C)NC(=O)CN(Cc1cccs1)C(=O)CNS(=O)(=O)c1ccccc1`, the inhibition is -7.23% (inactive).

In the case of `O=C(O)c1cc2ccccc2c(=O)s1`, the inhibition was 3.97% (inactive).

Consider `Cc1ccc(-c2noc(CSc3nnc(-c4ccncc4)n3-c3ccc(F)cc3)n2)cc1`, for which the inhibition is 4.76% (inactive).

For `CCOCc1nnc(NC(=O)CSc2ccc(C)cc2)s1`, the inhibition was -2.27% (inactive).

`Cc1cccc(C)c1NC(=O)CSc1nnc(-c2ccccc2)n1Cc1ccc2c(c1)OCO2`: the inhibition is 3.72% (inactive).

For `CCCNC(=O)NCc1ccc(N2CCCC2=O)cc1`, the inhibition was -4.89% (inactive).

With `CC(C)(C)Oc1ncc(Br)c(OC(C)(C)C)n1`, the inhibition was -4.12% (inactive).

For the compound `CCOC(=O)C1=C(CSc2nccn2C)NC(=O)NC1c1ccc(OC)cc1` (stereo not drawn), the inhibition is -6.24% (inactive).

Turning to `Cc1ccc(CNC(=O)CCNS(=O)(=O)c2cccc3nonc23)cc1`, the inhibition is -10.4% (inactive).

Take `O=C(CNS(=O)(=O)c1ccc(Br)s1)N1CCN(C(=O)c2ccco2)CC1`: the inhibition is -4.45% (inactive).

For `COC(=O)Nc1ccc(S(=O)(=O)N2CCN(CCN3C(=O)C4C5C=CC(C5)C4C3=O)CC2)cc1` (stereo not drawn), the inhibition is 7.92% (inactive).

On to `Cc1ccc(OCC(=O)Nn2cnc3ccccc32)cc1`, for which the inhibition is 13.2% (inactive).

For the compound `CCCc1nc2oc3c(OCC)ncnc3c2c2c1COC(C)(C)C2`, the inhibition is 26% (inactive).

For the compound `CN(C)CCNC(=O)C(C(=O)c1ccccc1)n1ccccc1=O` (stereo not drawn), the inhibition was -0.81% (inactive).

On to `CCC1(C)Cc2c(sc3nc(SC)nc(N)c23)CO1` (stereo not drawn), for which the inhibition is 14.2% (inactive).

Take `S=c1nccc(-c2cc(Cl)sc2Cl)[nH]1`: the inhibition is 3.11% (inactive).

As for `COC(=O)CNS(=O)(=O)c1ccc(OC)cc1`, the inhibition was 0.19% (inactive).

As to `COc1ccc(C)cc1NC(=O)CCS(=O)(=O)c1cccc2nonc12`, the inhibition was 24.9% (inactive).

Take `COc1ccc(-c2nnc(SCC(=O)c3ccc4c(c3)OCCO4)o2)cc1`: the inhibition was -2.7% (inactive).

Turning to `C=CCn1c(N)cc(=O)nc1SCC(=O)Nc1cccc2ccccc12`, the inhibition was 9.45% (inactive).

As to `Cn1c(CC(=O)Nc2ccccc2)nnc1SCC(=O)c1ccccc1`, the inhibition was -6.46% (inactive).

`CCOC(=O)c1c(C)nc2c(c1C)c(=O)oc1ccccc12`: the inhibition was 43.4% (active).

With `CC(CN1CCOCC1)c1ccccc1` (stereo not drawn), the inhibition is 7.1% (inactive).

`CC(C)C(=O)Nc1nnc(Sc2ccc(N(C)C)cc2)s1`: the inhibition was -3.42% (inactive).

With `O=C(NCc1ccccc1)[C@@H]1CSC2c3ccccc3C(=O)N21` (stereo partly drawn), the inhibition is -6.84% (inactive).

As to `O=P(c1ccc2c(c1)OCCO2)(N1CCOCC1)N1CCOCC1`, the inhibition is 2.3% (inactive).

Regarding `CCN1CC=C2C(C#N)=C(N)C(C#N)(C#N)[C@H](c3ccoc3)[C@H]2C1`, the inhibition was 1.2% (inactive).

Turning to `CCc1ccc(CNC(=O)CCc2nc(-c3cccs3)no2)cc1`, the inhibition is 5.18% (inactive).

On to `N#C/C(=C(\O)CCl)c1nnc2n1CCCCC2`, for which the inhibition was -2.88% (inactive).

As to `CCOC(=O)c1ccccc1NS(=O)(=O)c1ccc(OC)cc1`, the inhibition is -1.8% (inactive).

With `CC(=O)c1c(C)[nH]c(C(=O)NCc2ccc(C)cc2)c1C`, the inhibition is 4.49% (inactive).

On to `CC(=O)Nc1ccc(S(=O)(=O)N2CCN(C3CCCCCCC3)CC2)cc1`, for which the inhibition was 0.06% (inactive).

In the case of `COC(=O)/C(=C\Nc1ccccc1)NC(=O)c1ccc(Cl)cc1Cl`, the inhibition is 7.22% (inactive).

Consider `C/C(=N\NS(=O)(=O)c1ccc(Br)cc1)c1cccs1`, for which the inhibition is 7.3% (inactive).

Take `Cc1cc(C(=O)OC(C)C(=O)Nc2cccc(S(=O)(=O)N3CCOCC3)c2)c(C)o1` (stereo not drawn): the inhibition is -5.93% (inactive).

With `Nn1c(SCC(=O)NC2CCCC2)nnc1-c1ccccc1F`, the inhibition was -0.95% (inactive).

For the compound `CC(=O)Nc1ccc(NC(=O)CSCc2cnn(-c3ccccc3)c2-n2cccc2)cc1`, the inhibition is 6.64% (inactive).

With `CCOC(=O)c1ccc(COC(=O)CCc2nc(-c3ccccc3)c(-c3ccccc3)o2)cc1`, the inhibition was -0.92% (inactive).

`COc1ccccc1NC(=O)C1CCCN(c2cc(C)nc3ncnn23)C1` (stereo not drawn): the inhibition is -7.53% (inactive).

`Cc1cc(C)cc(OCc2nnc(SCC(=O)OC3CCCCC3)o2)c1`: the inhibition is 2.82% (inactive).

As for `Cc1ccc(OCCCC(=O)Nc2ccc(N3CCOCC3)cc2)cc1`, the inhibition is 3.13% (inactive).

For the compound `O=C(CCN1C(=O)c2ccccc2C1=O)Nc1cccc(F)c1`, the inhibition was 21.9% (inactive).

For `COC(=O)C1C(=O)NCC1c1ccc(C)cc1` (stereo not drawn), the inhibition was 8.67% (inactive).

For the compound `COCCn1c(=S)[nH]c2cc(C(=O)NCCc3ccc(OC)c(OC)c3)ccc2c1=O`, the inhibition was 1.93% (inactive).

In the case of `CCc1nc(N2CCN(c3nc(C)cc(C)n3)CC2)c2oc3ccccc3c2n1`, the inhibition was -4.81% (inactive).

Take `COc1ccc(Cl)cc1C(=O)Nc1ccc(N(C)C(C)=O)cc1`: the inhibition is 13.5% (inactive).

Take `CCCC(C(=O)NCc1ccco1)N(C(=O)CNS(=O)(=O)c1ccccc1)C1CCCC1` (stereo not drawn): the inhibition was -1.8% (inactive).

As to `Cn1c(N)c(C(=O)COC(=O)C23CC4CC(CC(C4)C2)C3)c(=O)n(C)c1=O`, the inhibition was 21.8% (inactive).

With `CC1CCC(N2CC(=O)N(Cc3ccc4c(c3)OCO4)C(c3ccc(F)cc3)C2=O)CC1` (stereo not drawn), the inhibition is 1.08% (inactive).

As to `Cc1ccnc(NC(=O)c2ccc(NC(=O)c3ccco3)cc2)c1`, the inhibition is 1.44% (inactive).

On to `CCC(CC)C(=O)N1CC(=O)Nc2ccc(Br)cc2C1c1ccccc1` (stereo not drawn), for which the inhibition was -3.26% (inactive).

In the case of `Cc1cccc(C)c1NC(=O)CCCSc1nnc(-c2ccco2)n1-c1ccccc1`, the inhibition was -0.71% (inactive).

`Cc1nc(NNC(=O)c2ccccc2)cc(-c2ccccc2)n1`: the inhibition is -2.36% (inactive).

As to `CC(=O)OC(C(=O)NCCc1ccccc1)c1cccnc1` (stereo not drawn), the inhibition was 4.94% (inactive).

Consider `CC1(C)CC(=O)NC=C(c2ccccc2)C1`, for which the inhibition is 2.57% (inactive).

Turning to `Cc1ccsc1C(=O)OCC(=O)c1cc2ccccc2o1`, the inhibition was 3.48% (inactive).
